Results published in PubChem BioAssay (NCI).
Compounds without any hit were thinned out: in the full panel of roughly 79,000, 15% have a hit. Rule as the data show it: active = growth inhibition above about 70%; inactive = the rest.

Assay: NCI Yeast Anticancer Drug Screen. Data for the rad50EPP+ strain (AID 151);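 also: 0% = growth of vehicle-treated control cultures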
Settings: S. cerevisiae rad50 mutant strain, hits give high values
Description: Growth inhibition of yeast strains with defined genetic alterations is measured as a screen for potential anti-cancer activity. Selected strains with alterations in DNA damage repair or cell cycle control were exposed to compounds and growth inhibition was measured relative to vehicle treated controls. The strain used in this assay is rad50EPP+

Measured: growth inhibition

CCCCCCCCCCCCNC(C)=O
inactive: at 1.2 µM -2% | at 3.7 µM 1% | at 11.0 µM 7% | at 33.0 µM 14% | at 100.0 µM 26%

O=C(CC(C(=O)O)N1CCOCC1)c1ccccc1 (stereo not given)
inactive: at 1.2 µM -2% | at 3.7 µM -1% | at 11.0 µM 2% | at 33.0 µM 12% | at 100.0 µM 43%

O=C1CSC(c2cccc(Cl)c2)N1c1ccc(-c2ccc(-n3c(-c4ccccc4)nc4ccccc4c3=O)cc2)cc1 (stereo not given)
inactive: at 1.2 µM -1% | at 3.7 µM 4% | at 11.0 µM 8% | at 33.0 µM 9% | at 100.0 µM -4%

O=C1/C(=C/c2ccccc2)CCCC1CN1CCCCC1 (stereo not given)
inactive: at 1.2 µM -2% | at 3.7 µM -1% | at 11.0 µM 15% | at 33.0 µM 46% | at 100.0 µM 51%

O=C(O)c1cc2ccc(Cl)cc2c(O)c1C1=CCCCC1
inactive: at 1.2 µM 8% | at 3.7 µM 8% | at 11.0 µM 13% | at 33.0 µM 13% | at 100.0 µM 33%

Cc1cccc(/C=N/NC(=S)N2CCCC2)n1
inactive: at 1.2 µM -21% | at 3.7 µM -21% | at 11.0 µM -24% | at 33.0 µM -27% | at 100.0 µM 38%

Clc1ccc2c(c1)N(CCCN1CCCC13CCCCC3)c1ccccc1S2
inactive: at 1.2 µM 0% | at 3.7 µM 3% | at 11.0 µM -2% | at 33.0 µM -3% | at 100.0 µM -7%

CN1C(=O)c2ccc3ccccc3c2C1=O
inactive: at 1.2 µM 8% | at 3.7 µM 12% | at 11.0 µM 42% | at 33.0 µM 58% | at 100.0 µM 52%
